Assay [1] has as its target Catechol O-methyltransferase (Homo sapiens) (UniProt P21964). As to the kind of experiment: Confirmatory Screen for Target Class Profiling of Small Molecule Inhibitors of Methyltransferases (AID 1745852; calls by dose curve; for activity change, negative = inhibition: % is set by controls: 0 for no effect and ±100 for the full control effect). As to conditions: MTase-Glo luminescence, SAH detection, recombinant enzyme; measured here: COMT max response; stronger effect = lower value.
The target of assay [2] is Guanidinoacetate N-methyltransferase (Homo sapiens) (UniProt Q14353). Described as above. As to conditions: MTase-Glo luminescence, SAH detection, recombinant enzyme; activity change, negative = inhibition: at 57.3 µM (top of the series) unless noted; series mostly up to 57.3 µM.
Assay [3] has as its target Nicotinamide N-methyltransferase (Homo sapiens) (UniProt P40261). The description is as above. As to conditions: MTase-Glo luminescence, SAH detection, recombinant enzyme; measured here: NNMT max response; stronger effect = lower value.
The target in assay [4] is Phenylethanolamine N-methyltransferase (Homo sapiens) (UniProt P11086). The assay is described as above. As to conditions: MTase-Glo luminescence, SAH detection, recombinant enzyme; measured here: PNMT max response; stronger effect = lower value.
Assay [5] has as its target Glutathione peroxidase 1 (Homo sapiens) (UniProt P07203). As to the kind of experiment: Primary qHTS Assay for Inhibitors of Recombinant Selenoprotein Glutathione Peroxidase 1 (GPX1) (AID 1845191). Note: nearly all actives have a fitted effect of over 65% in size. As to conditions: recombinant GPX1, GR-coupled NADPH fluorescence, 15 min; series mostly up to 48.8 µM. In a few lines:
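GPX1 10 nM, GR 100 nM, GSH 1 mM, NADPH 0.5 mM, CHP 0.5 mM (final). 30-min cpd preincubation, RT. Ex340/Em450 read t=0, t=15 min.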
For orientation: In qHTS, concentration-response curves come from the screen itself.

Assay [6] concerns the target Phospholipid hydroperoxide glutathione peroxidase GPX4 (Homo sapiens) (UniProt P36969). As to the kind of experiment: Primary qHTS Assay for Inhibitors of Recombinant Selenoprotein Glutathione Peroxidase 4 (GPX4) (AID 1845192). Note: % is set by controls: 0 for no effect and ±100 for the full control effect; nearly all actives have a fitted effect of over 65% in size. The note with it: recombinant GPX4, GR-coupled NADPH fluorescence, 15 min; series mostly up to 50 µM. In a few lines:
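qHTS, GR-coupled: GPX4 200 nM + cpd 30 min RT → GSH 1 mM, NADPH 0.5 mM, GR 100 nM → CHP 0.5 mM start; fluor 340/450 at t0 and t15 min; no-enzyme wells as control.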

The nature of assay [7]: Primary fluorescence-based thiol-reactive (MSTI) qHTS assay for identification of artifact compounds. (AID 1845221). Note: nearly all actives have a fitted effect of over 65% in size. Note: potency is the fitted concentration of half-maximal effect. The note with it: MSTI thiol-reactivity probe, 1 h; series mostly up to 53.8 µM. In a few lines: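 MSTI probe at 4 uM final in 2% DMSO/PBS pH 7.4; compounds, 1 h at room temperature in dark. Fluorescence Ex/Em 525/598 nm, normalised to Acetyl-MSTI and MSTI, fitted to 4-parameter Hill.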

Assay [8] concerns Nanoluciferase (engineered Oplophorus gracilirostris luciferase). As to the kind of experiment: Primary Nanoluciferase (NLuc) qHTS assay for identification of artifact compounds. (AID 1845222). The note with it: NLuc-conditioned medium, Nano-Glo luminescence, 5 min; series mostly up to 54.1 µM. In a few lines:
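Luminescence read-out of secreted NLuc in S16 cell conditioned medium (1:55); compounds tested with 15 min RT preincubation, then Nano-Glo substrate 1:100, 5 min. % inhibition vs no-enzyme and DMSO controls, 4-parameter Hill fit.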

The nature of assay [9]: Primary redox qHTS assay for identification of artifact compounds. (AID 1845223).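 Note: 0% = DMSO and 100% = reference compound.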 The note with it: Amplex Red/HRP redox cycling with DTT, fluorescence; series mostly up to 53.8 µM. In outline: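 Redox-cycling detection via DTT (250 uM final) oxidation coupled to Amplex Red (25 uM)/HRP (250 mU/mL) in HBSS. 15 min preincubation plus 30 min after DTT, room temperature. Ex/Em 525/598 nm; 4-parameter Hill fit against DMSO and 10 uM DA3003.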

For assay [10], the target named is Luciferin 4-monooxygenase (Photinus pyralis) (UniProt P08659). Put plainly: Primary firefly luciferase (FLuc) qHTS assay for identification of artifact compounds. (AID 1845220).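 For activity change, negative = inhibition: plate controls were DMSO vehicle for no effect and no enzyme for full effect.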 Note: nearly all actives have a fitted effect of over 60% in size. As to conditions: purified firefly luciferase, luminescence, 5 min; series mostly up to 54.1 µM. In a few lines: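 qHTS, 15 min compound preincubation with substrate (10 uM luciferin, 10 uM ATP) at RT, then 10 nM FLuc; 5 min; luminescence; % inhibition vs no-enzyme/DMSO controls, 4-parameter Hill fit.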

Inconclusive results are not listed. Calls of active or inactive are those of the source. Unless noted, calls come from the whole dose curve; as a rule, active = well fitted curve in the direction sought with a large enough effect; inconclusive = small, poorly fitted or top-dose-only effect, or another doubt; inactive = no such curve, though single readings can be large; an effect the other way counts as inactive or inconclusive.

Phenylethanolamine N-methyltransferase (Homo sapiens), sequence (P11086 whole entry, looked up): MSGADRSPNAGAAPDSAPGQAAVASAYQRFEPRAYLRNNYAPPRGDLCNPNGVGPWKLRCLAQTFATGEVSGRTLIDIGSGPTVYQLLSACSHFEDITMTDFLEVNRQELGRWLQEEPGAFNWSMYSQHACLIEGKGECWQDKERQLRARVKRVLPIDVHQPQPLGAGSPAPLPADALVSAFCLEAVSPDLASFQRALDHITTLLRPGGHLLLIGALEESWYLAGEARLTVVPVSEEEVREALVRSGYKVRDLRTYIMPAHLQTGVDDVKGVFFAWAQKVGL
Glutathione peroxidase 1 (Homo sapiens), sequence (P07203 whole entry, looked up): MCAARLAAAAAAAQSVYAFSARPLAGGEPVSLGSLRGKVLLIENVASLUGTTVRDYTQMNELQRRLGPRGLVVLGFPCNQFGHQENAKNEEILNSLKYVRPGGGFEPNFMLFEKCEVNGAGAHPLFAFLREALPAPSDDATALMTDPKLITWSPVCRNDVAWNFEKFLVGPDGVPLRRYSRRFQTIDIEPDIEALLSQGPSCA
Nicotinamide N-methyltransferase (Homo sapiens), sequence (P40261 whole entry, looked up): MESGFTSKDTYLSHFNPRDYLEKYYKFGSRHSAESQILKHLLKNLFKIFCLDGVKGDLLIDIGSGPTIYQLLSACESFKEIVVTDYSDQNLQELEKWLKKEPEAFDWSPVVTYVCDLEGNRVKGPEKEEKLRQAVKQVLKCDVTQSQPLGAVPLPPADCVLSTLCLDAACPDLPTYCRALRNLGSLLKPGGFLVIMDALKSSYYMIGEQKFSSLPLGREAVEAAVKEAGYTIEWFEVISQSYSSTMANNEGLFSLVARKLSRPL
Catechol O-methyltransferase (Homo sapiens), sequence (P21964 whole entry, looked up): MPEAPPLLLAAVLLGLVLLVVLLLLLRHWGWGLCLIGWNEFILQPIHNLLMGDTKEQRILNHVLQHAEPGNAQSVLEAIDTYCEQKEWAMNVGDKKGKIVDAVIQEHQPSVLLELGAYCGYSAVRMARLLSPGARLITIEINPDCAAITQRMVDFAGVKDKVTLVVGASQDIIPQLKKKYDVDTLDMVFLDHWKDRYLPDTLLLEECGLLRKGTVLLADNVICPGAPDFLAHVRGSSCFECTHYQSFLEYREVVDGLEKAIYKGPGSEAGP
Phospholipid hydroperoxide glutathione peroxidase GPX4 (Homo sapiens), sequence (P36969 whole entry, looked up): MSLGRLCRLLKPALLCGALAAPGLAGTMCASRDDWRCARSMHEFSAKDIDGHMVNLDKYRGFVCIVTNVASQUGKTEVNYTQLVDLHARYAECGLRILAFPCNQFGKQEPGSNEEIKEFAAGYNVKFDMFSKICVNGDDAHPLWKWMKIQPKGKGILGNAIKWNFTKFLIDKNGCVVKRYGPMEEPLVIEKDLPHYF

Consider `COc1c(CCC(=O)O)cccc1O[C@@H]1O[C@H](CO)[C@@H](O)[C@H](O)[C@H]1O`, for which the results for the activity in assay [1], in assay [3] and in assay [4] were -74.9%, 0.561% and -9.51%, respectively. For the same compound, the activity change, negative = inhibition in assay [2] was found to be 2.56%. Also, the Potency result in [5], in [6], in assay [8] and in assay [9] was “inactive” in each case. Further, the Potency in assay [7] was 13.1 µM (active).

Turning to `COc1ccccc1OCCNCC(O)CCOc1cccc2[nH]c3ccccc3c12` (stereo unspecified), the activity was -5.33% in assay [1], -4.12% in assay [3] and -93.1% in assay [4]. In addition, the activity change, negative = inhibition in [2] stood at 2.56%. In addition, the Potency entry in assay [5], in assay [6], in [10], in assay [7], in [8] and in assay [9] was “inactive” throughout.

As to `CC1(C)CC[C@]2(C(=O)O)CC[C@]3(C)C(=CCC4[C@@]5(C)C[C@@H](O)[C@H](O)C(CO)(CO)C5CC[C@]43C)C2[C@@H]1O` (stereo partly specified), the figures for the activity in [1], in [3] and in assay [4] were -63.1%, 0% and 6.04%, respectively. In addition, the activity change, negative = inhibition in assay [2] was determined as 0% [at 29.8 µM]. Also, the Potency result in [5], in [6], in assay [10], in [8] and in assay [9] was “inactive” throughout.

In the case of `C=C1C(=O)OC2/C=C(\C)CC/C=C(\C=O)C(OC)C(OC(=O)C(C)CC)C12` (stereo unspecified), the activity in assay [1] is -70.5%; in [3], -2.69%; in assay [4], -0.332%. The activity change, negative = inhibition in assay [2] was -5.12%. The Potency entry in assay [5], in assay [6], in assay [10], in assay [8] and in assay [9] was “inactive” throughout.

For the compound `C=C1C(=O)O[C@@H]2/C=C(\CO)CC/C=C(/C=O)C[C@H](O)[C@@H]12`, the activity in assay [1] was -86.9%; in assay [3] it was 4.28%; in [4] it was 0.589%. For the same compound, the activity change, negative = inhibition in assay [2] was -3.06%. The Potency result in assay [5], in assay [6], in assay [8] and in assay [9] was “inactive” in each case. The Potency in assay [7] is 11.9 µM (active).

Turning to `COc1ccc(N(C(=O)Nc2c(C)cccc2C)c2cc(Nc3ccc(N4CCN(C)CC4)cc3)ncn2)c(OC)c1`, the activity in assay [1] is -5.96%; in assay [3] it was -36.9%; in [4] it was -7.92%. In addition, the activity change, negative = inhibition in assay [2] was 0%. Also, the Potency entry in [5], in assay [6], in assay [10], in assay [8] and in assay [9] was “inactive” in each case.

With `CCN(CC)CCCCCCNc1cc(OC)cc2c(C)ccnc12`, the activity in assay [1] was -3.27%; in assay [3] it was 0.614%; in assay [4], 2.1%. In addition, the activity change, negative = inhibition in assay [2] was -0.864%. Further, the Potency result in assay [5], in [6], in [10] and in [8] was “inactive” each time.

With `COc1ccccc1N1CCN(c2ncnc3n[nH]c(Br)c23)CC1`, the figures for the activity in assay [1], in assay [3] and in assay [4] were -8.96%, -42.7% and -19.8%, respectively. In addition, in assay [2], the activity change, negative = inhibition was -0.635%. Further, the Potency result in assay [5], in [6], in assay [10], in [7], in assay [8] and in assay [9] was “inactive” in each case.

On to `Cc1cn(CCN2CCN(c3ccccc3-c3cc(C#N)cc(C(=O)NCCCN4CCCC4)c3)CC2)c2ccccc12`, for which the values for the activity in assay [1], in assay [3] and in assay [4] were 3.99%, -4.29% and 2.94%, respectively. Besides, the activity change, negative = inhibition in assay [2] is 10.2%. Moreover, the Potency entry in assay [5], in assay [6], in assay [10], in assay [7], in assay [8] and in [9] was “inactive” in each case.

As for `O=C1NC(=O)C(c2cnc3ccccn23)=C1c1cn2c3c(cc(F)cc13)CN(C(=O)N1CCCCC1)CC2`, the results for the activity in assay [1], in assay [3] and in [4] were -28.3%, -51.2% and -20.8%, respectively. Moreover, the activity change, negative = inhibition in assay [2] is -13.3%. Also, the Potency result in [5], in assay [6], in assay [10], in assay [8] and in assay [9] was “inactive” each time.

`C=C1C(=O)O[C@H]2CC(=C)[C@H]3CC[C@@](C)(O)[C@@H]3CC12` (stereo partly specified): the activity in assay [1] is -86%; in assay [3], 0%; in assay [4], 3.31%. The activity change, negative = inhibition in [2] was 1.75%. The Potency entry in [5], in assay [6], in assay [8] and in [9] was “inactive” throughout. Moreover, in assay [7], the Potency is 5.32 µM (active).

The values above are taken from PubChem BioAssay (NCATS).
